Hit rate of the full screen: of about 360,000 compounds, about 8,200 (2.3%) were called active. For the sample, actives were picked, then their nearest neighbours and some compounds at random. Values without a mark were called inactive. Cut-off read from the data, not from the text of the source: active = inhibition above about 27%; inactive = the rest.
What follows are compounds tested against Fructose-bisphosphate aldolase (Mycobacterium tuberculosis (strain ATCC 25618 / H37Rv)) (UniProt P9WQA3) (assay: M. tuberculosis aldolase activity blockers – biochemical, fluorescence, strain H37Rv, primary screen (AID 588726;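 note: 0% = vehicle and 100% = reference inhibitor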)). Conditions: purified M. tuberculosis FBA, fluorescence read-out, at 1 µM, stronger effect = higher value.
Chain of Fructose-bisphosphate aldolase (Mycobacterium tuberculosis (strain ATCC 25618 / H37Rv)) (P9WQA3 whole entry, looked up): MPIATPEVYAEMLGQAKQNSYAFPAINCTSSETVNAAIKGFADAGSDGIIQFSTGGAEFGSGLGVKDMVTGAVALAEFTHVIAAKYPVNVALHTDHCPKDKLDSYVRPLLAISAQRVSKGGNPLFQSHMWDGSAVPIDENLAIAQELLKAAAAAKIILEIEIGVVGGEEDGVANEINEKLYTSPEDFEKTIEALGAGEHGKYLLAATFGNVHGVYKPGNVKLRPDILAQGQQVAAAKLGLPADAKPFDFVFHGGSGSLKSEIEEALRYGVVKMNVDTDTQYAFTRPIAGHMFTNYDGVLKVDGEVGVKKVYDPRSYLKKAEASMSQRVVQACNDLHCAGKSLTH
`COc1cccc(N2CC(NC(=O)c3ccc4ccccc4c3)CC2=O)c1` (configuration not stated) showed an inhibition of 1.83%. `C[C@@H]1CN([C@@H](C)CO)C(=O)CCCn2cc(nn2)CO[C@H]1CN(C)S(=O)(=O)c1ccc(-n2cccn2)cc1` showed an inhibition of -4.05%. In the case of `Cc1nn(C)c(C)c1S(=O)(=O)N1CCc2ccccc21`, the inhibition was 6.1%. In the case of `CN(C(=O)CSc1nnnn1-c1ccccc1)C1CCCCC1`, the inhibition was 5.06%. `O=C(C1CCCO1)N1CCC(c2nc3ccccc3[nH]2)CC1` (configuration not stated) was tested, and the inhibition was -0.87%. With `CCOC(=O)c1c(N)n(CCN2CCOCC2)c2nc3ccccc3nc12` the inhibition was 113% (active). Work on `CCc1nc2c(OCCc3cccc(OC)c3)cccn2c1N(C)C(=O)c1ccc(C)cc1` yielded an inhibition of 1.14%. Work on `CCN(C(=O)COC(=O)C1CCN(S(=O)(=O)c2ccc(C)c(C)c2)CC1)C1CCS(=O)(=O)C1` (configuration not stated) yielded an inhibition of 4.31%. For `CCOC(=O)c1cnc2sccn2c1=O`, the inhibition was 20.1%. `Cc1cc(C(=O)OCC(=O)Nc2nnc(C(C)C)s2)c2ccccc2n1` gave an inhibition of 1.64%. `O=C(Nc1cccc(F)c1)c1coc(=O)c(Br)c1` was tested, and the inhibition was 171% (active). Compound `Cc1cccc(C)c1N1C(=O)CN(Cc2ccccc2)C1=S` has an inhibition of 3.51%. With `N#Cc1nc(COc2ccc(Cl)cc2)oc1N1CCCC1` the inhibition was -2.71%. Work on `COCc1cc(=O)[nH]c(-c2ccc(C(F)(F)F)cc2)n1` yielded an inhibition of 2.51%. Work on `CCOC(=O)[C@H]1[C@H]2COc3cc(OC)ccc3[C@@H]2N2C(=O)CN(Cc3ccc(Cl)cc3)C(=O)[C@@]12C` yielded an inhibition of -3.3%. `COc1ccc(-c2c(C(C)=O)c(C)nc3sc4c(=O)n(-c5ccc(C)cc5)nnc4c23)cc1` was tested, and the inhibition was 3.94%. `COCc1c(N)c(C)nc(Cl)c1C#N` gave an inhibition of 7.26%. Work on `C[C@@H](C(=O)Nc1ccc2ccccc2c1)[C@@H]1C[C@@]1(C)[C@@H](NC(=O)c1cccnc1)c1ccccc1` yielded an inhibition of -0.2%. `Clc1cccc(-c2nc3nc4ccccc4nc3n2Cc2ccco2)c1` was tested, and the inhibition was 17.8%. With `CCOCCCNC(=O)C(NC(=O)CNC(=O)c1ccccc1)c1ccc(OC)cc1` (configuration not stated) the inhibition was -0.07%. With `CCN(CC)c1ccc2cc(C(=O)O)c(=O)oc2c1` the inhibition was 36.2% (active). For `CCC(=O)c1ccc(OCC(=O)OCC(=O)N2CCc3ccccc3C2)cc1`, the inhibition was 6.24%. In the case of `O=C1c2ccccc2C(=O)C1c1ccccc1`, the inhibition was 4.16%. `COc1ccccc1N(C)S(=O)(=O)c1ccc(C(=O)N2CCC(C(N)=O)CC2)cc1` showed an inhibition of 2.31%. With `CC(=O)Nc1cc2ccc(OC(C)=O)cc2oc1=O` the inhibition was 179% (active). Work on `Cc1ccc(S(=O)(=O)Nc2ccc(F)c(S(=O)(=O)N3CCOCC3)c2)cc1` yielded an inhibition of -0.06%. In the case of `OC[C@@H]1CN(Cc2cccs2)C[C@H](n2cnc3c(Nc4ccccc4)ncnc32)O1`, the inhibition was 44.8% (active). `Cc1nc(NNC(=O)c2ccccc2)cc(-c2ccccc2)n1` showed an inhibition of 1.26%. Work on `CCN(CC)S(=O)(=O)c1ccc(N2CC(C(=O)NCc3cccnc3)CC2=O)cc1` (configuration not stated) yielded an inhibition of 1.11%. Work on `CC(Oc1cccc(Cl)c1)C(=O)NC1CC(C)(C)NC(C)(C)C1` (configuration not stated) yielded an inhibition of 0.76%. Compound `O=C(NCC1CCCO1)c1cc2c([nH]c3ccccc32)c(-c2ccc(F)cc2)n1` (configuration not stated) has an inhibition of 14%. With `CN1C(=O)c2ccc(NC(=O)C3CCCCC3)cc2C1=O` the inhibition was 33.2% (active). `COc1cccc(NC(=O)CN(C)C(=O)CSC(=S)N2CCCC2)c1` was tested, and the inhibition was 3.18%. `COc1ccc(OC)c(CN2C(=O)CCC2(C)C(=O)NC2CCCCCC2)c1` (configuration not stated) was tested, and the inhibition was -0.66%. Compound `c1ccc2c(-c3nn4nnnc4c4ccccc34)cccc2c1` has an inhibition of 1.01%. `COc1cc2c(cc1OC)C(C(C)C)=NC(C)(C)C2` was tested, and the inhibition was 140% (active). Work on `Cc1cc(=O)oc2c(C)c(OCC(=O)NCCc3ccc(S(N)(=O)=O)cc3)ccc12` yielded an inhibition of 12.6%. With `Cc1nonc1OCCn1nnnc1N` the inhibition was -0.1%. For `CC1(C)OC(=O)C(=CNC(CO)C(=O)O)C(=O)O1` (configuration not stated), the inhibition was -1.2%. For `C#CCCOC(=O)N1C2=NC(C(=O)OC)=C(C(=O)OC)[C@@H]3N(C)c4ccc(OC)cc4[C@]23C[C@H]1C(=O)OC`, the inhibition was 5.83%. In the case of `Cc1ccc(NC(=O)C2(N3CCC3=O)CCCCC2)cc1`, the inhibition was -1.03%. `Cc1ccccc1NC(=O)Cn1c(=O)n(CC2CCCO2)c(=O)c2ccccc21` (configuration not stated) showed an inhibition of 2.56%. `O=C(CN1CCN(S(=O)(=O)/C=C/c2ccccc2)CC1)NC(=O)NCc1ccco1` gave an inhibition of -1.09%. With `O=C(Nc1nncs1)c1ccccc1NS(=O)(=O)c1cccs1` the inhibition was 75% (active). Compound `CCCCCC1CC(COc2ccccc2)OC1=O` (configuration not stated) has an inhibition of -2.11%. With `COc1ccc2c(c1)cc1n2CCN=C1NN` the inhibition was 41.9% (active). With `OC(Cn1c2ccccc2c2ccccc21)C[n+]1ccccc1` (configuration not stated) the inhibition was -1.64%. `CCN1CCN(C(=O)c2cc3cc4ccc(OC)cc4nc3s2)CC1` was tested, and the inhibition was 43.9% (active). Work on `COc1ccc(NC(=O)CCC(=O)N2CCN(S(=O)(=O)c3ccc(C)cc3)CC2)c(OC)c1` yielded an inhibition of -0.33%. For `O=c1oc2c(CN3CCCCC3)c(O)ccc2c2c1CCCCC2`, the inhibition was 502% [above what the read-out allows, likely interference] (active). Work on `Nn1c(Cc2cccc3ccccc23)nnc1SCC(=O)N1CC(=O)Nc2ccccc21` yielded an inhibition of 1.67%. `O=C(Nc1ncc2c(n1)CC(c1ccco1)CC2=O)c1ccc(Cl)cc1` (configuration not stated) gave an inhibition of -1.48%. In the case of `CCCCCN(C(=O)NC(=O)Nc1ccccc1OC)S(C)(=O)=O`, the inhibition was -0.28%. With `CN(C)CCCN(Cc1cc2cc3c(cc2[nH]c1=O)OCCO3)C(=O)NC1CCCCC1` the inhibition was 26.5%. `COC(=O)C1NN=C(C(=O)c2ccc(Br)cc2)C1c1cccc(Br)c1` (configuration not stated) gave an inhibition of -2.34%. `COc1ccc(-c2cn3ccc(C)cc3n2)cc1` was tested, and the inhibition was 70.2% (active). Compound `CCC(C)(C)NC(=O)C(c1ccccn1)N(C(=O)c1csnn1)c1ccccc1` (configuration not stated) has an inhibition of -0.46%. With `CC(C)(C)C(=O)Nc1cccc(-c2ccc[nH]2)n1` the inhibition was 29.7% (active). With `O=C(COc1ccc2c(c1)CCC2)N1CCN(c2ccc(F)cc2)CC1` the inhibition was -1.29%. `O=C1CCCN1CCCNC(=S)Nc1ccc(F)c(Cl)c1` showed an inhibition of -1.02%. With `N#CC1(C#N)C(C(=O)C23CC4CC(CC(C4)C2)C3)C12CCOCC2` (configuration not stated) the inhibition was 1.25%. `Cc1ccc(C2CCN(C(=S)Nc3cccc(Cl)c3)C2)cc1` (configuration not stated) showed an inhibition of -1.23%. Compound `CCOC(=O)c1ccc(CS(=O)c2ccc(Cl)cc2)o1` (configuration not stated) has an inhibition of -0.81%. Work on `Cc1cc(Cl)ccc1N1C(=O)CC(SCCC(=O)O)C1=O` (configuration not stated) yielded an inhibition of 5.32%. For `Cn1nc(-c2ccc(Cl)cc2)c2cc(C(=O)NCc3ccco3)sc21`, the inhibition was 43.5% (active). In the case of `NNc1cccc(C=Cc2ccccc2)cc1=O`, the inhibition was 21.6%. `O=C(Nc1cccnc1)c1noc2c1CCCCC2` was tested, and the inhibition was 1.31%. Work on `CCc1ccc(C(=O)NC(=S)Nc2ccccc2N2CCOCC2)cc1` yielded an inhibition of 0.12%. In the case of `Cc1ccc(N2C(=O)C3N=NN(CC(=O)N4N=C(c5cccc6ccccc56)CC4c4ccccc4)C3C2=O)cc1` (configuration not stated), the inhibition was 11.4%. For `O=[N+]([O-])c1ncc(Br)cc1Nc1ccccc1`, the inhibition was -5.84%. `CCOc1ccc2c(=O)c(-c3ccc4c(c3)OCCCO4)c(C)oc2c1` gave an inhibition of -0.24%. Compound `CCC(C)(C)n1nnnc1CN1CCN(c2nc3ccc(C)cc3cc2C#N)CC1` has an inhibition of 3.89%. In the case of `C[C@H](O)[C@@H]1C(=O)N2CCc3c([nH]c4ccccc34)[C@@H]2C[C@@H]1N(C)C(=O)Nc1ccc(F)cc1`, the inhibition was 55.9% (active). `COc1ccccc1NC(=O)N(O)C1(C#N)CCCCC1` was tested, and the inhibition was 1.6%. Work on `CCc1cccc2c(C=C(C#N)C#N)cn(CC(=O)N3CCCCC3)c12` yielded an inhibition of -1.66%. With `O=S(=O)(c1ccccc1)c1nc(-c2ccccc2)oc1NCCCN1CCOCC1` the inhibition was -3.13%. `O=C1/C(=C/c2coc3ccc(O)cc3c2=O)SC(=S)N1c1ccccc1` showed an inhibition of -0.97%. In the case of `O=[N+]([O-])c1cccc(Nc2c3ccccc3nc3ccccc23)c1`, the inhibition was 122% (active). `COc1ccc2nc(Nc3nc4cc5c(cc4s3)OCCO5)sc2c1` was tested, and the inhibition was 58.2% (active). With `Cc1cc(NC(=O)CCN2CCN(Cc3ccccc3)CC2)ccc1Br` the inhibition was 0.67%. `CCOC(=O)C1CCN(C(=O)COc2cccc3ccccc23)CC1` was tested, and the inhibition was -4.37%. `COc1ccc2c(c1)c1nc3n(c(=O)c1n2CC(=O)Nc1ccccc1)CCS3` was tested, and the inhibition was 8.41%. With `CCC(C)N(C(=O)Cn1nc(C)c([N+](=O)[O-])c1C)C1CCS(=O)(=O)C1` (configuration not stated) the inhibition was 1.23%. Work on `CC(C)C(=O)Nc1oc(-c2ccccc2)cc1C#N` yielded an inhibition of 1.2%. In the case of `CCOC(=O)[C@@H]1[C@H]2COc3cc(OC)ccc3[C@H]2N2C(=O)N(c3ccc(F)cc3)C(=O)[C@]12C`, the inhibition was 0.06%. `COc1cccc(C(=O)N/N=C(\C)c2cccc(NC(=O)c3ccc(F)cc3)c2)c1OC` was tested, and the inhibition was -1.27%. `COC(=O)c1c(-c2cccs2)csc1NC(=O)CSc1ncnc2sc(C)c(C)c12` showed an inhibition of 1.16%. For `CCc1ccc(OCC(=O)N(Cc2ccccc2)C2CCS(=O)(=O)C2)cc1` (configuration not stated), the inhibition was 4.66%. In the case of `CC(=O)N(CN1C(=O)C2C3C=CC(C3)C2C1=O)c1cccc(Cl)c1` (configuration not stated), the inhibition was -0.27%. Work on `O=C(CSc1nc2ccccc2c(=O)n1Cc1ccc(F)cc1)NCC1CCCO1` (configuration not stated) yielded an inhibition of 2.15%. `COc1ccc(C2CC(c3cccs3)=NN2C(=O)COC(=O)c2cc3ccccc3cc2O)cc1OC` (configuration not stated) showed an inhibition of -0.95%. `CC(=O)N1N=C(c2ccccc2)OC1c1cccnc1` (configuration not stated) was tested, and the inhibition was -0.2%.
